Source: PubChem BioAssay (NCATS)
Results filed as inconclusive are left out. Active and inactive are the calls of the source. Unless noted, calls follow the shape of the dose curve; as a rule, active = well fitted curve in the direction sought with a large enough effect; inconclusive = small, poorly fitted or top-dose-only effect, or another doubt; inactive = no such curve, though single readings can be large; an effect the other way counts as inactive or inconclusive.

Experiments:
[1] = AP1 Signaling Pathway (AID 357; active = well fitted curve in either direction with a large enough effect, not every such curve was filed as active;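 also: ME-180 reporter cells stimulated with EGF at its EC50 level; % is scaled to controls: 0 for no effect and ±100 for the full control effect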); conditions: ME-180 AP-1-bla reporter, EGF-induced, beta-lactamase ratio, 5 h; at 17.2 µM (top of the series) unless noted
In short: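 Modulation of EGF-driven AP-1 transcription was assessed with a beta-lactamase reporter in ME-180 cells. Compound and EC50 EGF were co-incubated 5 hours at 37 °C before 2.5-hour CCF4 loading at room temperature and dual-emission reading.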

[2] = Stat Signaling Pathway (AID 446; active = well fitted curve in either direction with a large enough effect, not every such curve was filed as active;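 also: ME-180 cervical cancer cells given 40 pM IL-6 alongside compound; SIE-controlled beta-lactamase reporter measured as 460/530 nm FRET emission ratio; % is scaled to controls: 0 for no effect and ±100 for the full control effect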); conditions: ME-180 (cervical carcinoma) SIE beta-lactamase reporter, IL-6 stimulated, 5 h; at 17.2 µM (top of the series) unless noted
In short: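 FRET read-out (405 nm excitation, 460/530 nm emission) of a beta-lactamase reporter under a STAT-inducible element in ME-180 cervical carcinoma cells. Cells with compound receive 40 pM IL-6 for 5 h. Values are normalised to AC90 stimulation and AC90 JAK-inhibitor controls.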

[3] = target: Glucocorticoid receptor (Homo sapiens) (UniProt P04150); assay: GR-GFP Redistribution (AID 450;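 active = compounds whose dose series gives a full or clear partial fitted curve of increased nuclear translocation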; also: potency is read from the fitted curve at half-maximal effect)
Sequence of Glucocorticoid receptor (Homo sapiens) (P04150 whole entry, looked up, the tested form may be a part): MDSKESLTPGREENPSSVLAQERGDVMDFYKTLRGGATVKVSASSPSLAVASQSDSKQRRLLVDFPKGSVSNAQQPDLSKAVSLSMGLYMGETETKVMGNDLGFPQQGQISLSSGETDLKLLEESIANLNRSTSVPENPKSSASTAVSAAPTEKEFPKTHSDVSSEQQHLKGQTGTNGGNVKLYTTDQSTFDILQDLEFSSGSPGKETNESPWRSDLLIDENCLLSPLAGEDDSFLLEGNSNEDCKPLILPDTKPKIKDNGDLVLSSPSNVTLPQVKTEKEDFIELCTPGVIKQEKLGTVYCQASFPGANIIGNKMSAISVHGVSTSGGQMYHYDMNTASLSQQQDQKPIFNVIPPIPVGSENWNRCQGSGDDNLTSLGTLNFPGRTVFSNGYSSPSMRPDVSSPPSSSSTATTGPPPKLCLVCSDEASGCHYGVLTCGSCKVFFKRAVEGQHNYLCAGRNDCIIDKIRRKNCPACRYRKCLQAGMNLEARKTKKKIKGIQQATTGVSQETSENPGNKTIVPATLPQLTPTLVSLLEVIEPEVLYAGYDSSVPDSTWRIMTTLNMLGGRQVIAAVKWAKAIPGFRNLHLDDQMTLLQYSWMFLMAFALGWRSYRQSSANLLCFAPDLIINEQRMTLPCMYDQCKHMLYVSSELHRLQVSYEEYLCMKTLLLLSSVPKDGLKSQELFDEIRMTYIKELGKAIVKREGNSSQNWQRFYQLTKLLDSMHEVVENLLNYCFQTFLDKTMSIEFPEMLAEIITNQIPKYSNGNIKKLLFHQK

[4] = target: Glucocorticoid receptor (Homo sapiens) (UniProt P04150); assay: GR-EFC Redistribution (AID 451; calls by dose curve; also: potency is read from the fitted curve at half-maximal effect); conditions: CHO-K1 GR-EFC translocation, beta-gal luminescence, 2 h
In short: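 CHO-K1 cells stably expressing nuclear-localized β-gal enzyme acceptor and GR fused C-terminally to the enzyme donor fragment; ligand-driven nuclear translocation restores β-gal by complementation. Compounds titrated up to 46 uM final, 2 h at 37 °C; luminescence read.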

[5] = target: Mitogen-activated protein kinase 10 (Mus musculus) (UniProt Q61831); assay: JNK3 AlphaScreen Assay (AID 530; active = well fitted curve in either direction with a large enough effect, not every such curve was filed as active;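 also: kinase came from lysate of stimulated human HepG2 cells; signal reports phosphorylation of biotinylated GST-cJun 1-79 at Ser73 with 10 µM ATP; % is scaled to controls: 0 for no effect and ±100 for the full control effect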)
In short: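 Biotinylated GST-cJun(1-79) served as substrate for JNK3 in HepG2 lysates stimulated with IL-1beta and TNF-alpha. ATP was 10 uM final, pH 7.6. Ser73 phosphorylation was quantified by AlphaScreen (680 nm excitation).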

[6] = target: 3',5'-cyclic-AMP phosphodiesterase 4B (Homo sapiens) (UniProt Q07343); assay: qHTS Assay for Inhibitors of PDE-IV (AID 607; active = well fitted activation curve with a large enough effect in the main read-out, with a control signal flat, not every such curve was filed as active; also: % of control where 0% means no effect)
Sequence of 3',5'-cyclic-AMP phosphodiesterase 4B (Homo sapiens) (Q07343 whole entry, looked up): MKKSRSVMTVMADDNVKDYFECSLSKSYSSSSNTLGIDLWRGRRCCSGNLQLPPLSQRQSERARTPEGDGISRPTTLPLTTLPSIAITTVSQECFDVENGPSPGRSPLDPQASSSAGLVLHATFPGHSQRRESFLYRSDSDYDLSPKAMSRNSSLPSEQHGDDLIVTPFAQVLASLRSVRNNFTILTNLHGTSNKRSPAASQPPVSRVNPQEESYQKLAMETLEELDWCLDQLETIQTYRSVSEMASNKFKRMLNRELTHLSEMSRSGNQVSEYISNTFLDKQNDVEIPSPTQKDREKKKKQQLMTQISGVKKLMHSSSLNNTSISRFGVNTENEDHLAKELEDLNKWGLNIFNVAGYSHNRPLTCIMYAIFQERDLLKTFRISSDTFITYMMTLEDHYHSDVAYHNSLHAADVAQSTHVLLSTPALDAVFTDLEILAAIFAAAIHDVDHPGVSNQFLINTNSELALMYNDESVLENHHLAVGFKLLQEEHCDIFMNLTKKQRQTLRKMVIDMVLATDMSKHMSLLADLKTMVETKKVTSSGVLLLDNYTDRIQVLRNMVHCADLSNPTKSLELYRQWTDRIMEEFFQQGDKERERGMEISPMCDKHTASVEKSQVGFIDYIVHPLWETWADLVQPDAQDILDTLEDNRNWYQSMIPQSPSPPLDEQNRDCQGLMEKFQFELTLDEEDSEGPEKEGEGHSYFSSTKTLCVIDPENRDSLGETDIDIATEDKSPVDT
In short: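 Cell-based read-out of cAMP via a modified cyclic nucleotide-gated channel and membrane potential dye (535/590 nm) in HEK293 cells expressing PDE4 endogenously. Compounds tested up to 22.9 uM final; 100 uM RO 20-1724 reference.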

[7] = target: Cytochrome P450 3A4 (Homo sapiens) (UniProt P08684); assay: qHTS Assay for Inhibitors and Substrates of Cytochrome P450 3A4 (AID 884); also: % is scaled to controls: 0 for no effect and ±100 for the full control effect; nearly all actives have a fitted effect of over 50% in size
Sequence of Cytochrome P450 3A4 (Homo sapiens) (P08684 whole entry, looked up): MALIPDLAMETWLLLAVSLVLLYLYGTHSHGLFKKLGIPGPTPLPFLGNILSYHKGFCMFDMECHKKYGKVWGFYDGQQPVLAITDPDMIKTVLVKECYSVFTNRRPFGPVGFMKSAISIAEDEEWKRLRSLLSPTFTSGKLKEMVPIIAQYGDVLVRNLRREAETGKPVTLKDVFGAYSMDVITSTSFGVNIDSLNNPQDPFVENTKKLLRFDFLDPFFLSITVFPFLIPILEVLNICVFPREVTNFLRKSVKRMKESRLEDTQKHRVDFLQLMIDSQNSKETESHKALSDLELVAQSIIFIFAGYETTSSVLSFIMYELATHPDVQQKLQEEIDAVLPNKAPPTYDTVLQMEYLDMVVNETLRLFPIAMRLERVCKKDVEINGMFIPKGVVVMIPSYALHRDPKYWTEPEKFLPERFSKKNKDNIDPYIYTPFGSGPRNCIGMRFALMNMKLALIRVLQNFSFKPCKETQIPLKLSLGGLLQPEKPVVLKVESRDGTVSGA
In short: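 Luminescent readout of luciferin produced by CYP3A4 (20 nM) dealkylation of Luciferin-PPXE, 25 uM (its KM). NADPH-driven reaction ran 60 min at RT after 10 min compound preincubation; data scaled to 57 uM ketoconazole as 100% inhibition.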

[8] = Confirmation and Secondary Assay for Modulators of Hemoglobin Beta Chain Splicing at IVS2 654 locus (AID 910); also: % of control where 0% means no effect
In short: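 HeLa cells stably carrying EGFP interrupted by mutant beta-globin IVS2-654 intron (CMV-driven) were treated with compound for 2 days at 37C; corrected splicing was scored as total peak GFP intensity per well (488 nm excitation, 500-520 nm emission).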

[9] = Confirmation and Secondary Assay for Modulators of Hemoglobin Beta Chain Splicing at IVS2 705 locus (AID 930);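 also: HeLa cells stably expressing the EGFP-705 splicing reporter; GFP fluorescence per well restored by corrected splicing of the IVS2-705 intron in EGFP; % of control where 0% means no effect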
In short: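 Read-out: total peak GFP fluorescence per well (488 nm excitation, 500-520 nm emission) by laser-scanning cytometry. Cells: HeLa EGFP-705 splicing reporter, 2 days compound exposure in Optimem/2% FCS.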

[10] = target: Ubiquitin carboxyl-terminal hydrolase 1 (Homo sapiens) (UniProt O94782); assay: Inhibitors of USP1/UAF1: Pilot qHTS (AID 504865); also: potency is read from the fitted curve at half-maximal effect; nearly all actives have a fitted effect of over 35% in size
Sequence of Ubiquitin carboxyl-terminal hydrolase 1 (Homo sapiens) (O94782 whole entry, looked up): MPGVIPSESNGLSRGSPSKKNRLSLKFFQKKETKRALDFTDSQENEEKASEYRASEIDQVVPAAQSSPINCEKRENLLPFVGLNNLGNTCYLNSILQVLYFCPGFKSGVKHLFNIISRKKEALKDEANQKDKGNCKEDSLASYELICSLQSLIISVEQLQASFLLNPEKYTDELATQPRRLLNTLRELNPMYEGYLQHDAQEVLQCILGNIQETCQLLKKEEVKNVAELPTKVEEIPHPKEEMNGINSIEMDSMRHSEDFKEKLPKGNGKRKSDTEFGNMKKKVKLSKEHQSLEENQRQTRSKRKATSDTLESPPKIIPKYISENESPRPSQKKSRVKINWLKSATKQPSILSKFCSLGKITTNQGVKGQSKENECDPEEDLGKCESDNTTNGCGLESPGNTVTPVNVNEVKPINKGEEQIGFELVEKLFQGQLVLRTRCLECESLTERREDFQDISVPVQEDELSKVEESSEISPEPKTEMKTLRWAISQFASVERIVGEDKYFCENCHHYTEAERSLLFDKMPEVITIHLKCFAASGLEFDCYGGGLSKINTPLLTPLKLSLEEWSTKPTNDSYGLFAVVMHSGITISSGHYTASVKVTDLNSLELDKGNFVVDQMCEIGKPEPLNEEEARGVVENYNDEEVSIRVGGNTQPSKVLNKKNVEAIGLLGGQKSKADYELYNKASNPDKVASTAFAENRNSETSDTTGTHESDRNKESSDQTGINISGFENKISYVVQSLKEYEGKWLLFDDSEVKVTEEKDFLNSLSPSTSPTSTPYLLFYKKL
In short: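 USP1/UAF1 complex at 1 nM preincubated 15 min at room temperature with compound, then Ub-Rho substrate added at 150 nM final. Fluorescence (480/540 nm) read kinetically in 50 mM HEPES pH 7.8, 0.5 mM EDTA, 1 mM TCEP, 0.1 mg/ml BSA, 0.01% Tween-20.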

[11] = target: Estrogen receptor (Homo sapiens) (UniProt P03372); assay: qHTS assay for small molecule agonists of estrogen receptor alpha signaling (AID 588514; calls by dose curve;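 also: 0% = vehicle only and 100% = reference agonist; nearly all actives have a fitted effect of over 70% in size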)
In short: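 Fluorescence from CCF4 cleavage reports ER-alpha-driven beta-lactamase expression in HEK 293 cells treated 18 hrs at 37 C. Data normalized to 17-beta-estradiol (20 nM) and DMSO, fitted to Hill equation.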

[12] = target: Androgen receptor (Homo sapiens) (UniProt P10275); assay: qHTS assay for small molecule antagonists of androgen receptor signaling (AID 588516; active = well fitted curve in the direction sought with a large enough effect in the signal ratio, with a control signal flat, not every such curve was filed as active; the % refers to the signal ratio; also: % is scaled to controls: 0 for no effect and ±100 for the full control effect)
In short: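 AR-UAS-bla GripTite HEK 293 cells (2000/well) treated with compound titrations plus 10 nM R1881 for 16 h at 37C. Beta-lactamase read by CCF4 FRET (460/530 nm); IC50 from Hill fits, normalized to R1881 and DMSO control wells.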

[13] = target: Glucocorticoid receptor (Homo sapiens) (UniProt P04150); assay: qHTS assay for small molecule agonists of glucocorticoid receptor signaling (AID 588532; active = well fitted curve in the direction sought with a large enough effect in the signal ratio, with a control signal flat; the % refers to the signal ratio;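 also: 100% = dexamethasone at 0.1 µM and 0% = DMSO only wells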); conditions: HeLa MMTV-bla, beta-lactamase ratio, agonist, 18 h; stronger effect = higher value; percent of dexamethasone control, DMSO zero
In short: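 Titration series, up to 92 uM, applied to GRE-bla HeLa cells for 18 h at 37 C. Detection by CCF4 FRET substrate after 2 h at RT.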

[14] = qHTS assay for small molecule antagonists of peroxisome proliferator-activated receptor delta signaling (AID 588535; active = well fitted inhibition curve with a large enough effect in the signal ratio, with a control signal flat, not every such curve was filed as active; the % refers to the signal ratio;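 as to max response: cells co-treated with a PPAR-delta agonist as stimulator during compound exposure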); conditions: HEK293T PPARd-UAS-bla, beta-lactamase FRET ratio, 18 h; 460 nm channel
In short: (§1)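 Compounds tested in titration on PPAR-delta-UAS-bla HEK293T cells grown in charcoal/dextran-stripped serum (2%); beta-lactamase activity read via CCF4 emission at 460 and 530 nm.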

[15] = target: Peroxisome proliferator-activated receptor delta (Homo sapiens) (UniProt Q03181); assay: as above
In short: as §1

[16] = target: Peroxisome proliferator-activated receptor gamma (Homo sapiens) (UniProt P37231); assay: qHTS assay for small molecule agonists of peroxisome proliferator-activated receptor gamma signaling (AID 588536; active = well fitted curve in the direction sought with a large enough effect in the signal ratio, with a control signal flat, not every such curve was filed as active; the % refers to the signal ratio;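 also: 0% = DMSO basal wells and 100% = rosiglitazone at 2 µM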)
Sequence of Peroxisome proliferator-activated receptor gamma (Homo sapiens) (P37231 whole entry, looked up): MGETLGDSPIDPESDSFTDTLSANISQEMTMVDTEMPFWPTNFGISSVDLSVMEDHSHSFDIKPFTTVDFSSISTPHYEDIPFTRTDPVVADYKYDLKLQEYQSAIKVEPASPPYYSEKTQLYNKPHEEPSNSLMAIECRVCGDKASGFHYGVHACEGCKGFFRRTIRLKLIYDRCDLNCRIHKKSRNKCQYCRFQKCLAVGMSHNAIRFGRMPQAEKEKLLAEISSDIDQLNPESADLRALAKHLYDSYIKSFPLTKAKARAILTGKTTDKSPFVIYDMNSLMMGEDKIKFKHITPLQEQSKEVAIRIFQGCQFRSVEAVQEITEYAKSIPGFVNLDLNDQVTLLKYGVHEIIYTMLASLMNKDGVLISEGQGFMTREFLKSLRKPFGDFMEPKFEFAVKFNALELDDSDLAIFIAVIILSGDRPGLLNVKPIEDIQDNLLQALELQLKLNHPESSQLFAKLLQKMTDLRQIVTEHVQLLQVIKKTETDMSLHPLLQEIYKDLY
In short: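 This is an agonist-mode beta-lactamase reporter assay in HEK293 PPAR-gamma-UAS-bla cells with 1% charcoal/dextran FBS. Compound titrations ran 16 h at 37 C before CCF4 detection. EC50 and efficacy are Hill fits scaled to 2 uM rosiglitazone (100%) and DMSO basal.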

[17] = target: Vitamin D3 receptor (Homo sapiens) (UniProt P11473); assay: qHTS assay for small molecule antagonists of vitamin D receptor signaling (AID 588541; calls by dose curve)
Sequence of Vitamin D3 receptor (Homo sapiens) (P11473 whole entry, looked up): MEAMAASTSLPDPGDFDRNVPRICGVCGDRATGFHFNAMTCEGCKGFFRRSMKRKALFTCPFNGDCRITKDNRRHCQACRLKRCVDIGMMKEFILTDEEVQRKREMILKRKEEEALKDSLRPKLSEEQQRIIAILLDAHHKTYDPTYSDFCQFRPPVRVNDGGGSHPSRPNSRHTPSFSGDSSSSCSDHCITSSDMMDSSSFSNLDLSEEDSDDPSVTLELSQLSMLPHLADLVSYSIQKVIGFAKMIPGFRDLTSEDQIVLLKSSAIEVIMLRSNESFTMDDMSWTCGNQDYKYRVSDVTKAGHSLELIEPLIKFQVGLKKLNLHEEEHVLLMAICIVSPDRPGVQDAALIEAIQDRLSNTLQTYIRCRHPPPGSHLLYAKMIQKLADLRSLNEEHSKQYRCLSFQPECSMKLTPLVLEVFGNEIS
In short: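 VDR-UAS-bla HEK293T cells (2000/well, 2% charcoal-stripped FBS) were treated with titrated compounds plus 1-alpha,25-dihydroxyvitamin D3 (50 nM or 3 nM final) for 16 h at 37 C. CCF4 beta-lactamase fluorescence was read; Hill fits gave IC50.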

[18] = target: Vitamin D3 receptor (Homo sapiens) (UniProt P11473); assay: qHTS assay for small molecule agonists of vitamin D receptor signaling (AID 588543; calls by dose curve;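 also: 0% = DMSO basal and 100% = reference agonist control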)
In short: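 VDR-UAS-bla HEK293T cells, 2000/well, 2% charcoal-stripped FBS; compound titration 16 h at 37 C; CCF4 beta-lactamase ratio read. Normalized to 50 nM 1-alpha,25-dihydroxyvitamin D3 (100%) and DMSO; Hill fit gives EC50, efficacy.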

[19] = target: Luciferin 4-monooxygenase (Photinus pyralis) (UniProt P08659); assay: Biochemical firefly luciferase enzyme assay for NPC (AID 624030);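 also: purified P. pyralis luciferase at 10 nM with luciferin and ATP substrate; 0% = DMSO and -100% = full luciferase inhibition by PTC124 control; nearly all actives have a fitted effect of over 70% in size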
Sequence of Luciferin 4-monooxygenase (Photinus pyralis) (P08659 whole entry, looked up): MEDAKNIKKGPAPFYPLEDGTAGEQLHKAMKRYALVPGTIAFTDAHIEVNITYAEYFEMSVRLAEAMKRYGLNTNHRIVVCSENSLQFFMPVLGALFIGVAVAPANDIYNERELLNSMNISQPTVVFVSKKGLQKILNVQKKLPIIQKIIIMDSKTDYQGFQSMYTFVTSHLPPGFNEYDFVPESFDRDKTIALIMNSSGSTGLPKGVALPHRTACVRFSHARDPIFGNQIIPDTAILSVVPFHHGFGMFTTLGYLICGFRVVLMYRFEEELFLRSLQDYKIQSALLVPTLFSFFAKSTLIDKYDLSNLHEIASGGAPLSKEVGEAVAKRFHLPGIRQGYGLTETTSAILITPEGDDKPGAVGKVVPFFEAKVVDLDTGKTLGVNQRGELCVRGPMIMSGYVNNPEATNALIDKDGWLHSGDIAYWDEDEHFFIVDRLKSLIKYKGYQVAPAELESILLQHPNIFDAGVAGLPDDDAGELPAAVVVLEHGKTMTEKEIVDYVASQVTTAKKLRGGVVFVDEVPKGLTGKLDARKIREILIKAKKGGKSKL
In short: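 Counter-screen for direct inhibition of the luciferase enzyme by approved-drug library compounds, run at 10 nM enzyme in 50 mM Tris acetate (final). Luminescence was read within 5 min of enzyme-buffer addition and normalized to PTC124 versus DMSO (0%).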

[20] = qHTS assay for environmental chemicals that activate the Aryl hydrocarbon Receptor (AhR) signaling pathway (AID 651777); conditions: 1A2-DRE human hepatoma cells, luciferase, 24 h; activation: stronger effect = higher value; also: % of control where 0% means no effect; nearly all actives have a fitted effect of over 15% in size
In short: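 Luminescence read-out: One-Glo added for 30 min at RT after 24 hr compound treatment (37 C, 5% CO2) of human hepatoma cells expressing a DRE/CYP1A2 promoter–luciferase reporter; increased signal indicates AhR activation.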

[21] = qHTS assay for small molecule agonists of the antioxidant response element (ARE) signaling pathway measured by Nrf2-dependant transcriptional activity (AID 720636; active = well fitted curve in the direction sought with a large enough effect in the repeat runs; an effect the other way counts as inactive or inconclusive;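 also: HepG2 cells with an ARE-driven luciferase reporter; % of control where 0% means no effect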)
In short: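 HepG2 ARE-luc reporter line, 1% dialyzed FBS; 6 hr attachment at 37 C, compound pinned in, 16 hr at 37 C/5% CO2; ONE-Glo, 30 min RT, luminescence read.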

[22] = qHTS assay for small molecule agonists of the antioxidant response element (ARE) signaling pathway measured by Nrf2-dependant transcriptional activity - cell viability counter screen (AID 720653; active = well fitted curve in the direction sought with a large enough effect in the repeat runs; an effect the other way counts as inactive or inconclusive; also: % is scaled to controls: 0 for no effect and ±100 for the full control effect); conditions: ARE-bla HepG2 viability, CellTiter-Glo ATP luminescence, 16 h; max response: stronger effect = lower value
In short: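 ARE-bla HepG2 cells (2,000/well) rested 5 hrs at 37C/5% CO2, then exposed to compounds in DMSO for 16 hrs. Viability was read in the same wells as intracellular ATP by luminescence, 30 min at room temperature after reagent addition.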

[23] = qHTS assay for cell viability of HEK293 cells (AID 743288); conditions: ATP luminescence (CellTiter-Glo), 18 h; max response: stronger effect = lower value; also: % is scaled to controls: 0 for no effect and ±100 for the full control effect; nearly all actives have a fitted effect of over 50% in size
In short: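 Steps: plate 2,000 parental HEK293 cells per well; incubate ≥5 h, 37 C; add compounds in DMSO; incubate 18 h, 37 C; add CellTiter-Glo; wait 30 min at room temperature; read luminescence.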

[24] = qHTS assay for cell viability of the p53RE-bla HCT-116 cell line (AID 743292); also: % is scaled to controls: 0 for no effect and ±100 for the full control effect; nearly all actives have a fitted effect of over 55% in size
In short: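 Luminescent ATP quantitation (CellTiter-Glo) served as the viability read-out; reagent was added after 16 h compound exposure at 37 C and read after 30 min at room temperature. Cells: p53RE-bla HCT-116, 4,000 per well.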

[25] = target: Nuclear receptor subfamily 1 group I member 2 (Rattus norvegicus) (UniProt Q9R1A7); assay: qHTS assay for small molecule activators of the rat pregnane X receptor (rPXR) signaling pathway (AID 651751; call rule not given here; also: 0% is about no effect); conditions: rPXR reporter cells, luciferase (One-Glo), 24 h
Sequence of Nuclear receptor subfamily 1 group I member 2 (Rattus norvegicus) (Q9R1A7 whole entry, looked up): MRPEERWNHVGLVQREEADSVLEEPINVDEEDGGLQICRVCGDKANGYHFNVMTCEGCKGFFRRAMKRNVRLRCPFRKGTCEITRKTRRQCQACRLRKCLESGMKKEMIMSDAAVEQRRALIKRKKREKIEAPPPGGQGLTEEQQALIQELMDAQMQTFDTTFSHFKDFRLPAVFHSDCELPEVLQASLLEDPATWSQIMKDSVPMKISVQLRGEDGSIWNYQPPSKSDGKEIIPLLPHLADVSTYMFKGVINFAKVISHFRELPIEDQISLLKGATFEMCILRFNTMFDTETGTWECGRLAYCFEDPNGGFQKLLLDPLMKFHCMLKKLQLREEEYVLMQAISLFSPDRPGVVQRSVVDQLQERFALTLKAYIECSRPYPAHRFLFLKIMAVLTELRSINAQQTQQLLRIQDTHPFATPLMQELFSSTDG

[26] = qHTS assay for small molecule activators of the human pregnane X receptor (PXR) signaling pathway (AID 720659; call rule not given here; also: 0% is about no effect)

c1ccc(N2CCN(c3nc(NCc4ccco4)c4ccccc4n3)CC2)cc1
inactive: activity change, negative = inhibition [1] -16.8% | activity, negative = inhibition [2] -28% | Potency [3] > 20.6 µM

Cc1cc(C(C)(C)CC(C)(C)C)ccc1OCCOCC[N+](C)(C)Cc1ccccc1
active: Potency [10] 35.5 µM
14.2%: max response [14]
inactive: activity change, negative = inhibition [1] 18.1% | activity, negative = inhibition [2] 4.17% | Potency [3] > 20.6 µM | Potency [4] > 20.6 µM | Potency [5] | Potency [6] | Potency [7] | Potency [8] | Potency [9] | outcome [11] | outcome [12] | activation [13] -7.21% | outcome [15] | outcome [16] | Potency [17] | outcome [18] | Potency [19] | activation [20] 0.146% | Potency [21] | max response [22] -8.26% | max response [23] -29.5% | Potency [24] | max response [25] -12.4% | outcome [26]
